# Test results as given in the supplement of paper PMC7156485.
# Where “and” joins values, the source holds several entries; their conditions need not be identical. Equal entries are not always repeated. ± gives the standard deviation of the averaged measurements.
# Legend:
# Details in all cases: concentration: 10 µM; 24 h
# HCC1569 [1] = experiment: cell number relative to DMSO (% of DMSO); higher = more cells (less growth inhibition / toxicity)
# Summary of the method: (§1)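 In 384-well plates holding 800 HCC1569 or TDF cells per well in RPMI with 10% FBS, compounds were tested at 10 µM for 24 h at 37 °C in triplicate. Fixation used 3.7% formaldehyde. Staining used a rabbit anti-H1.0 antibody with an AlexaFluor 647 secondary, plus DAPI. Each value, H1.0 nuclear intensity or cell number, is a median of replicates shown as percent of the plate control, and HCC1569 values were smoothed for positional effects.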
# TDF [2] = experiment: as above
# Summary of the method: as §1
# TDF [3] = experiment: H1.0 immunofluorescence intensity relative to DMSO (% of DMSO); higher = stronger H1.0 induction, active = 120 or more
# Summary of the method: as §1
# HCC1569 [4] = experiment: H1.0 immunofluorescence intensity relative to DMSO (% of DMSO); higher = stronger H1.0 induction, active = 140 or more
# Summary of the method: as §1
# 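Wherever H1.0 immunofluorescence intensity relative to DMSO is given: TDF is a line of transformed human dermal fibroblasts of mesenchymal origin.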
# 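Wherever cell number relative to DMSO is given: TDF denotes transformed human dermal fibroblasts of mesenchymal origin.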
compound,measurement,setting,value
CCNC(=O)N1CCN(CCCC(c2ccc(F)cc2)c2ccc(F)cc2)CC1.Cl [Amperozide hydrochloride],cell number,HCC1569 [1],94.2
same,cell number,TDF [2],95.8
same,H1.0 immunofluorescence intensity,TDF [3],97 (inactive)
same,H1.0 immunofluorescence intensity,HCC1569 [4],99 (inactive)
"Cc1ccc(OCC(O)C(C)NC(C)C)c2c1CCC2.Cl (stereo not given) [ICI 118,551 hydrochloride]",cell number,HCC1569 [1],101
same,cell number,TDF [2],104
same,H1.0 immunofluorescence intensity,TDF [3],96.9 (inactive)
same,H1.0 immunofluorescence intensity,HCC1569 [4],98.4 (inactive)
O=C(Nc1ccc([N+](=O)[O-])cc1Cl)c1cc(Cl)ccc1O [Niclosamide],cell number,HCC1569 [1],70
same,cell number,TDF [2],78.1
same,H1.0 immunofluorescence intensity,TDF [3],104 (inactive)
same,H1.0 immunofluorescence intensity,HCC1569 [4],120 (inactive)
CCCc1cc(=O)oc2c(C(=O)N3CCCc4ccccc43)c(OC)cc(OC)c12,cell number,HCC1569 [1],55.5
same,cell number,TDF [2],46.1
same,H1.0 immunofluorescence intensity,TDF [3],108 (inactive)
same,H1.0 immunofluorescence intensity,HCC1569 [4],159 (active)
CC12CCc3occc3C1CCC13CC(CCC12)C(O)(CO)C3 (stereo not given) [Cafestol],cell number,HCC1569 [1],103
same,cell number,TDF [2],101
same,H1.0 immunofluorescence intensity,TDF [3],103 (inactive)
same,H1.0 immunofluorescence intensity,HCC1569 [4],88.2 (inactive)
COc1ccc2c3c1OC1CC(O)C=CC31CCN(C)C2 (stereo not given) [Galanthamine],cell number,HCC1569 [1],101
same,cell number,TDF [2],110
same,H1.0 immunofluorescence intensity,TDF [3],94 (inactive)
same,H1.0 immunofluorescence intensity,HCC1569 [4],94.8 (inactive)
CCCCCC=CCC=CC=CC=CC(O)C(O)CCCC(=O)O (stereo not given),cell number,HCC1569 [1],99.8
same,cell number,TDF [2],100
same,H1.0 immunofluorescence intensity,TDF [3],99.2 (inactive)
same,H1.0 immunofluorescence intensity,HCC1569 [4],96.6 (inactive)
CCCCCCCCCCCCCC=CC(O)C(N)CO (stereo not given) [Sphingosine],cell number,HCC1569 [1],103 ± 4.4
same,cell number,TDF [2],101 ± 6.5
same,H1.0 immunofluorescence intensity,TDF [3],96.9 (inactive)
same,H1.0 immunofluorescence intensity,HCC1569 [4],98.4 (inactive)
CC1=CCCC(C)(O)C=CC(C(C)C)C(OC(=O)c2ccc(O)cc2)C1 (stereo not given) [Feroline],cell number,HCC1569 [1],102
same,cell number,TDF [2],96
same,H1.0 immunofluorescence intensity,TDF [3],102 (inactive)
same,H1.0 immunofluorescence intensity,HCC1569 [4],93.3 (inactive)
CCCCN1CC(O)C(O)C(O)C1CO (stereo not given) [Miglustat],cell number,HCC1569 [1],100
same,cell number,TDF [2],95.6
same,H1.0 immunofluorescence intensity,TDF [3],97.2 (inactive)
same,H1.0 immunofluorescence intensity,HCC1569 [4],114 (inactive)
C=CCCCCCCCCC(=O)O [10-Undecenoic acid],cell number,HCC1569 [1],102
same,cell number,TDF [2],103
same,H1.0 immunofluorescence intensity,TDF [3],104 (inactive)
same,H1.0 immunofluorescence intensity,HCC1569 [4],105 (inactive)
COc1ccc(CCNCC(O)c2ccc(O)cc2)cc1OC (stereo not drawn) [R(-)-Denopamine],cell number,HCC1569 [1],100
same,cell number,TDF [2],103
same,H1.0 immunofluorescence intensity,TDF [3],93.5 (inactive)
same,H1.0 immunofluorescence intensity,HCC1569 [4],105 (inactive)
"C[N+](C)(C)CCO.[Cl-] [2-hydroxy-N,N,N-trimethylethanaminium chloride]",cell number,HCC1569 [1],101
same,cell number,TDF [2],107
same,H1.0 immunofluorescence intensity,TDF [3],94.9 (inactive)
same,H1.0 immunofluorescence intensity,HCC1569 [4],99.5 (inactive)
O=C1N=c2ccccc2=C1c1[nH]c2ccccc2c1NOCCC(O)CO (stereo not given) [Indirubin Derivative E804],cell number,HCC1569 [1],60.8
same,cell number,TDF [2],62.7
same,H1.0 immunofluorescence intensity,TDF [3],102 (inactive)
same,H1.0 immunofluorescence intensity,HCC1569 [4],167 (active)
O=C1c2ccc(O)cc2OC(c2cc(O)c(O)c(O)c2)C1O (stereo not given) [Dihydrorobinetine],cell number,HCC1569 [1],102
same,cell number,TDF [2],106
same,H1.0 immunofluorescence intensity,TDF [3],95.3 (inactive)
same,H1.0 immunofluorescence intensity,HCC1569 [4],95.3 (inactive)
Cl.Cl.OCCN1CCN(CCCN2c3ccccc3Sc3ccc(C(F)(F)F)cc32)CC1 [Fluphenazine.2HCl],cell number,HCC1569 [1],95.6
same,cell number,TDF [2],107
same,H1.0 immunofluorescence intensity,TDF [3],101 (inactive)
same,H1.0 immunofluorescence intensity,HCC1569 [4],116 (inactive)
O=C(Nc1cccc(C(F)(F)F)c1)Nc1cc(S(=O)(=O)NC2CC2)ccc1-c1ccsc1,cell number,HCC1569 [1],91.2
same,cell number,TDF [2],89.5
same,H1.0 immunofluorescence intensity,TDF [3],94.6 (inactive)
same,H1.0 immunofluorescence intensity,HCC1569 [4],130 (inactive)
COc1ccnc(CS(=O)c2nc3ccc(OC(F)F)cc3[nH]2)c1OC (stereo not given) [Pantoprazole],cell number,HCC1569 [1],100
same,cell number,TDF [2],105
same,H1.0 immunofluorescence intensity,TDF [3],102 (inactive)
same,H1.0 immunofluorescence intensity,HCC1569 [4],103 (inactive)
Cc1ccc(NC2=CC(=O)c3sc(C)nc3C2=O)cc1 [Cdk4 Inhibitor III],cell number,HCC1569 [1],26.6
same,cell number,TDF [2],12
same,H1.0 immunofluorescence intensity,TDF [3],132 (active)
same,H1.0 immunofluorescence intensity,HCC1569 [4],105 (inactive)
CC12C=CC(=O)C=C1CCC1C2=CCC2(C)C(C(=O)CN3CCN(c4cc(N5CCCC5)nc(N5CCCC5)n4)CC3)CCC12.O=C(O)C=CC(=O)O (stereo not given),cell number,HCC1569 [1],91.7 and 96.8
same,cell number,TDF [2],93.4 and 95.2
same,H1.0 immunofluorescence intensity,TDF [3],95.3 (inactive) and 98.1 (inactive)
same,H1.0 immunofluorescence intensity,HCC1569 [4],98 (inactive) and 96.5 (inactive)
"O=C(O)c1ccc(SC2=NS(=O)(=O)c3ccccc32)cc1 [4-((1,1-dioxidobenzo[d]isothiazol-3-yl)thio)benzoic acid]",cell number,HCC1569 [1],100
same,cell number,TDF [2],107
same,H1.0 immunofluorescence intensity,TDF [3],93.5 (inactive)
same,H1.0 immunofluorescence intensity,HCC1569 [4],98.7 (inactive)
O=C(NCCCCCCNC(=O)ON=C1CCCCC1)ON=C1CCCCC1,cell number,HCC1569 [1],96.6
same,cell number,TDF [2],100
same,H1.0 immunofluorescence intensity,TDF [3],98 (inactive)
same,H1.0 immunofluorescence intensity,HCC1569 [4],97.1 (inactive)
Oc1cccc(-c2nc(N3CCOCC3)c3oc4ncccc4c3n2)c1,cell number,HCC1569 [1],56.8
same,cell number,TDF [2],70
same,H1.0 immunofluorescence intensity,TDF [3],88 (inactive)
same,H1.0 immunofluorescence intensity,HCC1569 [4],205 (active)
CCCCCCC=CCCCCCCCC(=O)O [9(E)-Hexadecenoic acid],cell number,HCC1569 [1],99.8
same,cell number,TDF [2],97.4
same,H1.0 immunofluorescence intensity,TDF [3],105 (inactive)
same,H1.0 immunofluorescence intensity,HCC1569 [4],105 (inactive)
CCC1OC(=O)C(C)C(OC2CC(C)(OC)C(O)C(C)O2)C(C)C(OC2OC(C)CC(N(C)C)C2O)C(C)(O)CC(C)CN(C)C(C)C(O)C1(C)O (stereo not given) [Azithromycin],cell number,HCC1569 [1],106
same,cell number,TDF [2],109
same,H1.0 immunofluorescence intensity,TDF [3],91.2 (inactive)
same,H1.0 immunofluorescence intensity,HCC1569 [4],105 (inactive)
